The structures appear in SMILES notation. About 83,000 compounds went through this panel and 20% of them were active in at least one assay; those are over-represented in the sample as a whole.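 In brief: 96-well plates, 48 h treatment, single concentration, percent growth endpoint.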 Values without a mark were called inactive. Activity calls are given as the source filed them.

The subject of this assay is OVCAR-3 ovarian. Kind of assay: NCI-60 one-dose screen, 48 h (100 = growth as untreated, 0 = no growth, -100 = all killed). Conditions: 10 µM unless noted. How it is done: Growth inhibition of the OVCAR-3 human tumor cell line is measured as a screen for anti-cancer activity. Cells are grown in 96 well plates and exposed to the test compound for 48 hours. Compounds are tested at a single concentration, which is 10^-5 M for most compounds. The reported endpoint is percent growth (GI% or GIPRCNT), where numbers from 0 - 100% represent growth inhibition, and numbers from -100% - 0 represent cell death. For example, a value of 40 represents 60% growth inhibition. A value of 0 means no net growth occurred over the course of the experiment. A value of -40 indicates 40% of cells at the beginning of the experiment died by the end of the experiment. A value of -100 means all cells are dead at the end of the experiment.
NCI-60 Human Tumor Cell Lines Screen was performed using the standard one-dose NCI protocol, which is described in more detail at https://dtp.cancer.gov/discovery_development/nci-60/default.htm.
Compounds with GIPRCNT values below 10 were considered active. Activity score was based on GIPRCNT using the following formula: […]
Score is 0 for GIPRCNT values of 100 or above, 50 for GIPRCNT values of 0, and 100 for GIPRCNT values of -100.
On to `CCCN=C(N)c1ccc(NC(=O)c2ccc(C(=O)Nc3ccc(C(N)=NCCC)cc3)cc2)cc1`, for which the growth is 102%. To `CCOc1cc(CNc2ccc(N3CCOCC3)c(C(=O)O)c2)ccc1OC` belongs 105%; to `O=C1Nc2c(ccc(Cl)c2Cl)/C1=C/c1ccc(O)cc1`, 92.9%. As for `COc1ccc(Cn2nc(-c3ccccc3)c3c2CCc2cnoc2-3)cc1`, the figure is 87.4%. To `CCc1nc(C)cn1C(=O)OCc1nc2nc(Cl)nc(N3CCOCC3)c2[nH]1` belongs -80.9% (active); to `CCNC(=O)c1[nH]cc(-c2ccc(OC)cc2)c1-c1cc(OC)cc(OC)c1`, 83.5%. Turning to `Cc1ccc2nc3c(cc2c1)CSc1nnc(-c2ccc[nH]c2=S)n1N3`, the growth was 99.5%. To `COc1ccc(-c2nc(SC(C)C)nc(NNC(N)=O)c2C#N)cc1` belongs 81%.

On to `COc1ccc(/C=C/C(=O)c2ccc(OC)c(OC)c2)cc1O`, for which the growth is 18.8%. To `O=C(O)C(/C=C/c1ccco1)=N\Nc1nc(-c2ccc(Cl)cc2)cs1` belongs -4.27% (active). As for `COc1ccc(-c2nc(SC)nc(N3CCOCC3)c2C#N)cc1`, the figure is 98.5%; as for `Fc1ccccc1CSc1ncnc2nc[nH]c12`, 118%; as for `COC(=O)Nc1nc2ccc(C(=O)c3cccc(I)c3)cc2[nH]1`, -5.1% (active). `CC(=O)O[C@]1(C(C)=O)CC[C@H]2[C@@H]3C=C(Cl)C4=CC(=O)CC[C@]4(C)[C@H]3CC[C@@]21C`: the growth was 121%.

Regarding `CN1CCN(CCCNc2nccc(-c3c(-c4ccc(F)c(O)c4)nc4sccn34)n2)S1(=O)=O`, the growth was 116%. As for `CC(Oc1ccc(C(=O)NS(=O)(=O)C(C)(C)C)cc1C(F)(F)F)c1ccc(Oc2ccccc2)cn1` (stereo not given), the figure is 8.07% (active); as for `COc1cc(NCCN(CC(C)C)C2CCCC2)c2ncccc2c1`, 83.1%; as for `COc1ccc(-c2nc(N=Nc3c(O)[nH]c4ccccc34)nc(N3CCOCC3)c2C#N)cc1`, 67.4%. For the compound `COc1nccnn1`, the growth was 146%. As for `CC(=O)c1c(-c2ccc(OC(F)(F)F)cc2)nc2ccccn12`, the figure is 101%; as for `NC(=O)c1cccc(-c2cc(C(N)=O)ccc2Cl)c1`, -0.229% (active); as for `COc1cc(/C=N/NC(=O)c2ccccc2Nc2cccc(C(F)(F)F)c2)ccc1O`, 80.6%. As for `CN1CCN(c2ccc3nc(-c4cc(C(C)(C)C)c(O)c(C(C)(C)C)c4)[nH]c3c2)CC1`, the figure is 74.4%. To `COc1ccc(Nc2nc(N)nc3c2CCc2occc2-3)cc1` belongs 103%. Regarding `COc1ccc(Nn2c(SCC(=O)Nc3nc(-c4ccc(Cl)cc4)cs3)nc(C)c2C)cc1`, the growth was 60.7%. For `O=C1CCCCCCCCC(O)C(O)CCCC(c2cccs2)O1` (stereo not given), the growth was 102%.

Regarding `O=C(Nc1ccc2cc3ccc(NC(=O)NC4CCCCC4)cc3nc2c1)NC1CCCCC1`, the growth is 98.2%. To `COc1ccc(Cl)cc1NC(=O)c1c(NC(=O)C(F)(F)C(F)(F)F)sc2c1CCCCC2` belongs 6.24% (active); to `CC(=O)c1cc2c(N)c(C(=O)Nc3cncc4ccccc34)sc2nc1C`, 110%; to `CCCCCCCCOC(=O)c1ccc(O)c(OC)c1`, 101%. As for `C[C@@H]1CN(Cc2ccc(/C=C/c3n[nH]c4ccc5nc(-c6cn[nH]c6C(F)(F)F)c6c(c5c34)CCCC6)cc2)C[C@H](C)O1`, the figure is 38.2%. To `C=CCn1c(SCC(=O)Nc2ccc(C(=O)/C=C/c3cc(OC)c(OC)c(OC)c3)cc2)nnc1-c1cc(-c2ccc(S(C)(=O)=O)cc2)nc2ccccc12` belongs 85.9%; to `COc1cc(CCNc2nc3cc(N)cc(N)c3nc2-c2ccccc2)cc(OC)c1`, -66.2% (active). Take `CC(=O)c1c[nH]c2ccc(-c3ccnc(Nc4ccc(NC(=O)C5CCCC5)c(CN5CCOCC5)c4)n3)cc12`: the growth is -7.43% (active). Take `Cc1ccc(-c2csc(/N=C3\C(=O)Nc4ccccc43)n2)cc1`: the growth was -10.7% (active).

In the case of `COc1cc(OC)c(/C=C/C(=O)c2ccc(Nc3ncnc4ccccc34)cc2)c(OC)c1`, the growth is -67.8% (active). Regarding `Nc1nnc(C(=O)c2cnc3n(c2=O)CCCCC3)s1`, the growth is 102%.

Consider `O=C(N=Nc1c(O)[nH]c2ccc(F)cc12)c1cc2ccccc2[nH]1`, for which the growth is 101%. To `Cn1c(=O)c2[nH]c(CCCc3nc4c([nH]3)c(=O)n(C)c(=O)n4C)nc2n(C)c1=O` belongs 128%; to `CC1(C)CCCN1CCCN1c2ccccc2Sc2ccc(Cl)cc21`, 68.5%.
